Reference: PubChem BioAssay
Activity calls are given as the source filed them.

Legend:
[1] = binders of probe aFSTL3 on microarray, primary screen, stem cell growth factor project, biochemical, small-molecule microarray, fluorescence 635/667 (AID 1064); settings: higher = more signal;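 further: measures binding of the biotinylated anti-FSTL3 antibody to printed compounds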
[2] = binders from COS7 lysate, DM2A8 probe, primary screen, torsin A project, cell lysate, small-molecule microarray, fluorescence 635/667 (AID 1065); settings: higher = more signal, COS7 lysate expressing mutant human TOR1A
[3] = binders of probe aFGF2 on microarray, primary screen, stem cell growth factor project, biochemical, small-molecule microarray, fluorescence 635/667 (AID 1067); settings: higher = more signal;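 further: measures binding of biotinylated aFGF2 protein to printed compounds on slides; z-score merges feature fluorescence and signal-to-noise across triplicate slides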
[4] = binders of probe aFGF10 on microarray, primary screen, stem cell growth factor project, biochemical, small-molecule microarray, fluorescence 635/667 (AID 1071); settings: higher = more signal;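 further: score merges 667 nm spot intensity and signal to noise from triplicate slides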
[5] = biological target: Neurogenic locus notch homolog protein 2 (Homo sapiens) (UniProt Q04721); experiment: Notch2 binders on small-molecule microarrays, primary screen, biochemical, small-molecule microarray, 635 nm fluorescence, stem cell growth factors (AID 1073); settings: Notch2 binding, higher = more signal
[6] = biological target: Pro-neuregulin-1, membrane-bound isoform (Homo sapiens) (UniProt Q02297); experiment: NRG1 binders on small-molecule microarrays, primary screen, psychiatric disease protein project, biochemical, small-molecule microarray, fluorescence 635/667 (AID 1075); settings: NRG1 binding, 635 nm fluorescence, higher = more signal;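 further: score combines 667 nm spot fluorescence with signal to noise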
[7] = system: Neuregulin-1 EGF-like domain; experiment: binders of neuregulin-1 EGF-like domain, primary screen, biochemical, small-molecule microarray, 635 nm fluorescence (AID 1081); settings: small-molecule microarray binding, higher = more signal;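 further: binding of the protein to compounds printed on small-molecule microarray slides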
[8] = FRG1 promoter luciferase signal modulators, primary screen, FRG1 inhibition for FSHD, cell-based, C2C12 myotubes, firefly/Renilla luciferase, luminescence (AID 1084); settings: higher = more signal, called active from +8 up or from −8 down
[9] = binders of probe aFST on microarray, primary screen, stem cell growth factor project, biochemical, small-molecule microarray, fluorescence 635/667 (AID 1086); settings: higher = more signal;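 further: score merges 667 nm fluorescence with signal-to-noise of each printed compound spot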
[10] = binders of probe aHhip on microarray, primary screen, stem cell growth factor project, biochemical, small-molecule microarray, fluorescence 635/667 (AID 1087); settings: higher = more signal;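 further: score merges spot fluorescence at 667nm with spot signal to noise ratio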
[11] = system: PRMT1 (protein arginine N-methyltransferase 1); experiment: PRMT1 binders on small-molecule microarrays, primary screen, biochemical, small-molecule microarray, 635 nm fluorescence (AID 1088); settings: small-molecule microarray binding, higher = more signal;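 further: binding of Prmt1 protein to compounds spotted on small-molecule microarray slides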
[12] = yeast growth modulation, basal conditions, primary screen, YJM789 clinical isolate, OD600, 24 h (AID 1089);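 further: growth of clinical yeast isolate S. cerevisiae YJM 789 seeded 1000 cells per well; test concentration not given here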; settings: S. cerevisiae YJM789 growth, higher = more signal, called active from +8 up or from −8 down
[13] = fission yeast growth modulation, primary screen, strain 972, OD600, 24 h, no modulator (AID 1090);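 further: basal condition with compound alone and no growth modifier present; test concentration not given here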; settings: S. pombe 972 growth, higher = more signal, called active from +8 up or from −8 down
[14] = S. cerevisiae growth modulation with rapamycin, primary screen, strain BY4716, OD600, 96 h (AID 1091); settings: higher = more signal, called active from +8 up or from −8 down; further: test concentration not given here
[15] = biological target: Torsin-1A-interacting protein 2 (Homo sapiens) (UniProt Q8NFQ8); experiment: LULL1 binders on small-molecule microarray, primary screen, cell lysate, human LULL1 lysate, 635/667 nm fluorescence (AID 1092); settings: hLULL1 lysate binding, 635 nm fluorescence, higher = more signal;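 further: probe is lysate of COS7 cells overexpressing human LULL1; score merges per-feature 667 nm fluorescence with signal-to-noise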
[16] = E. coli growth modulation, two-sided OD650, primary screen, E. coli filamentation project, strain DRC41, 24 h (AID 1093); settings: OD650, 24 h, higher = more signal, called active from +8 up or from −8 down;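 further: MC1000 strain lacking acrAB efflux and sulA so SOS filamentation is blocked; test concentration not given here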
[17] = small-molecule microarray binders of probe aLefty2, primary screen, biochemical, biotinylated probe, 635/667 nm fluorescence (AID 1094); settings: higher = more signal;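 further: score merges spot fluorescence near 667 nm with spot signal-to-noise ratio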
[18] = system: Noggin (protein binding on small-molecule microarray); experiment: Noggin binders on small-molecule microarray, primary screen, biochemical, 635/667 nm fluorescence (AID 1095); settings: 635 nm fluorescence, higher = more signal;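 further: score merges 667 nm feature fluorescence with signal to noise over triplicate slides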
[19] = biological target: Neurogenic locus notch homolog protein 3 (Homo sapiens) (UniProt Q9UM47); experiment: NOTCH3 binders on small-molecule microarray, primary screen, biochemical, 635/667 nm fluorescence (AID 1096); settings: NOTCH3 binding, 635 nm fluorescence, higher = more signal
[20] = small-molecule microarray binders of probe aEGFR, primary screen, biochemical, biotinylated probe, 635/667 nm fluorescence (AID 1097); settings: higher = more signal;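 further: probe is a biotinylated anti-EGFR antibody binding compounds printed on slides; score combines fluorescence near 667 nm and signal to noise of each spot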

Chain of Neurogenic locus notch homolog protein 3 (Homo sapiens) (Q9UM47 whole entry, looked up): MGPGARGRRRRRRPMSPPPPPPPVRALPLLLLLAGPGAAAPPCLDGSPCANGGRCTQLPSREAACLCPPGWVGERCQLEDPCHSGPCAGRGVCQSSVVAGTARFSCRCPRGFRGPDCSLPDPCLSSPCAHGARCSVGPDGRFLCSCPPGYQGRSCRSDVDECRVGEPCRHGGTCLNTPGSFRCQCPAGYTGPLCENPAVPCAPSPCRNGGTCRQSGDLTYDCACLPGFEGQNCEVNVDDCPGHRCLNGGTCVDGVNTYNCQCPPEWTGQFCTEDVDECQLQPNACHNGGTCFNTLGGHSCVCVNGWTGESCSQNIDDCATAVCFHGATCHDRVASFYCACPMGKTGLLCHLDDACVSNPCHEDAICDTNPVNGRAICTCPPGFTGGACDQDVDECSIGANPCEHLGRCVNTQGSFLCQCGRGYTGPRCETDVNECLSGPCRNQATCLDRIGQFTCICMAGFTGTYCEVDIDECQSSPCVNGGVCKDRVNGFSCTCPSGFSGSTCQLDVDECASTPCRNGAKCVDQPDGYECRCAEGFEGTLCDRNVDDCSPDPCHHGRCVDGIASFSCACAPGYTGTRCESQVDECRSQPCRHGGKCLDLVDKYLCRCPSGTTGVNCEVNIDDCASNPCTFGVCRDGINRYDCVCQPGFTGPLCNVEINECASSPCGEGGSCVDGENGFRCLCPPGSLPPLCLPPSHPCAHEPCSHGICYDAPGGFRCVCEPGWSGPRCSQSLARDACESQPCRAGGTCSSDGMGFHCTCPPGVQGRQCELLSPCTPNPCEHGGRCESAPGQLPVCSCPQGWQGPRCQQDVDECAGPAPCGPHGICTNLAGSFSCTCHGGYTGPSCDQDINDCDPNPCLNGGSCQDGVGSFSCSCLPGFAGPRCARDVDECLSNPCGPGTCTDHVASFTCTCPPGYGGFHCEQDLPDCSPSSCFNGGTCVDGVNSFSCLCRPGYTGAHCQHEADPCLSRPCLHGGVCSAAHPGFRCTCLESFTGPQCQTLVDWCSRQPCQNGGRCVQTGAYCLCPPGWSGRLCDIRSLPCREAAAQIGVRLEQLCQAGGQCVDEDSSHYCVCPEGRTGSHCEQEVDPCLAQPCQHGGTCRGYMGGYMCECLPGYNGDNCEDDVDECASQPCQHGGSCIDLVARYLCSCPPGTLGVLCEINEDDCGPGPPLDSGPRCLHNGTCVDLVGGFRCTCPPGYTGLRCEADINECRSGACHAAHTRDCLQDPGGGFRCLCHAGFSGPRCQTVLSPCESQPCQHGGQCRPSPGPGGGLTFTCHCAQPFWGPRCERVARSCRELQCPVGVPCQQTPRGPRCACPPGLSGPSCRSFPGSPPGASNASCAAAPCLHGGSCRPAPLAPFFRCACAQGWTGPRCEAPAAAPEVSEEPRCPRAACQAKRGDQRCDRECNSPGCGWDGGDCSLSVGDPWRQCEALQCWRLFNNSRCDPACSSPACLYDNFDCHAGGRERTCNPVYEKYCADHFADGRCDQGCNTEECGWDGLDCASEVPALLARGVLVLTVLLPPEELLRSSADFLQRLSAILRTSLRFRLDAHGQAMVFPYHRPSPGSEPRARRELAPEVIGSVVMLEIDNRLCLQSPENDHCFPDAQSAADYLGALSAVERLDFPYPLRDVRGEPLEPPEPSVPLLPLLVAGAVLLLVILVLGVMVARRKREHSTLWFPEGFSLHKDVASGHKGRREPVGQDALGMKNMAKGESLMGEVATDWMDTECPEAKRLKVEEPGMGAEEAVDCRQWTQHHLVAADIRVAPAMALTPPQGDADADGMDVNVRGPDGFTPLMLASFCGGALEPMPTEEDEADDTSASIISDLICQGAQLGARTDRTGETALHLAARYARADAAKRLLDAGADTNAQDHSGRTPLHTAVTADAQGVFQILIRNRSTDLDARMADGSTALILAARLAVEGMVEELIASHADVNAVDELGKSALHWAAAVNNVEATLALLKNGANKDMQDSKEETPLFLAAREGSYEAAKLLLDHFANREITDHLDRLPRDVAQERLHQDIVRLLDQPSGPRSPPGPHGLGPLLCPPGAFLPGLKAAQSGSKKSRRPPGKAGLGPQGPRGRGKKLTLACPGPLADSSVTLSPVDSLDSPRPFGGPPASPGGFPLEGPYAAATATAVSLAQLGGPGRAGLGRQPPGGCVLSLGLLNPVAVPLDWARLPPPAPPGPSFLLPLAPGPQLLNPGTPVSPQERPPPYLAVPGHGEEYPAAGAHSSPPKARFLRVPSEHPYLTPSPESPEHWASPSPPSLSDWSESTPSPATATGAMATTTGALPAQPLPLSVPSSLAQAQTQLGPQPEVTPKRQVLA
Chain of Torsin-1A-interacting protein 2 (Homo sapiens) (Q8NFQ8 whole entry, looked up): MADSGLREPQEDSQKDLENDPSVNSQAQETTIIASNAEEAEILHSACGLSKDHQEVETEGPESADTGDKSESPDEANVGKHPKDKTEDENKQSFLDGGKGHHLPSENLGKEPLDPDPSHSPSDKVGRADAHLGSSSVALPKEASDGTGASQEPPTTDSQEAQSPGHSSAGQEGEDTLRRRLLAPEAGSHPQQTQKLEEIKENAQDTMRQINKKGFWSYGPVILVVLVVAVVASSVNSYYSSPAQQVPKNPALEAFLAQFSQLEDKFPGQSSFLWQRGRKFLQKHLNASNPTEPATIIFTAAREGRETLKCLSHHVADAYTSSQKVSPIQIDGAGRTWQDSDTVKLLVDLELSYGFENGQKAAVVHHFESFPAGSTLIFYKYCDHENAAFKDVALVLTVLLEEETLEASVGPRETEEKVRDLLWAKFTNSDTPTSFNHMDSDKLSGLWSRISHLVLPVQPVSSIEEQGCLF
Chain of Pro-neuregulin-1, membrane-bound isoform (Homo sapiens) (Q02297 whole entry, looked up, the tested form may be a part, canonical isoform): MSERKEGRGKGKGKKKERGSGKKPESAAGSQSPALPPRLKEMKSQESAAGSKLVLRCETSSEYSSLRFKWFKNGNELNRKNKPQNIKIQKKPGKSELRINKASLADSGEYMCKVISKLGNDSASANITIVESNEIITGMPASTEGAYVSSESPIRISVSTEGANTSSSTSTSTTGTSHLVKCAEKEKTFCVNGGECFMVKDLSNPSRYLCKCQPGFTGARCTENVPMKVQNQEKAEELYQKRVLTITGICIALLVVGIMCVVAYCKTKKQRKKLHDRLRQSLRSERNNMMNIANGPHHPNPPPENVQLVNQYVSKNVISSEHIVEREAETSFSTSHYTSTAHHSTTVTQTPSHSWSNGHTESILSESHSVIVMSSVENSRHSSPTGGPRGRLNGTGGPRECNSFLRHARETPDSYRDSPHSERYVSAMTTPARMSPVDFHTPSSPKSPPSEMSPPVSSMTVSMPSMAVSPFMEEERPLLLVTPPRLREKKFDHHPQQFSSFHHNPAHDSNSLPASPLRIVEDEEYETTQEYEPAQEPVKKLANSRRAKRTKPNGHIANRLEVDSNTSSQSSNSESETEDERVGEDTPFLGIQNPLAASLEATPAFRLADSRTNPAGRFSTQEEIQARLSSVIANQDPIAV

Row | Structure (SMILES) | composite z-score [1] | composite z-score [2] | composite z-score [3] | composite z-score [4] | composite z-score [5] | composite z-score [6] | composite z-score [7] | z-score [8] | composite z-score [9] | composite z-score [10] | composite z-score [11] | z-score [12] | z-score [13] | z-score [14] | composite z-score [15] | z-score [16] | composite z-score [17] | composite z-score [18] | composite z-score [19] | composite z-score [20]
1 | CC1CC/C=C\[C@H]2OC34C=CCN(Cn5nnc6ccccc65)C(=O)[C@H]3N(CCCO)C(=O)[C@@H]4C2C(=O)O1 (stereo not given in full) | 0.536 | -1.14 | -0.0973 | -0.988 | -0.955 | 1.38 | 1.57 | -0.275 (inactive) | -0.474 | -0.196 | -0.749 | 0.175 (inactive) | -0.463 (inactive) | 0.203 (inactive) | 0.389 | 1.82 (inactive) | -0.0499 | -0.511 | 0.0174 | -0.192
2 | COCCOC(=O)N1C(=O)[C@@]2(c3ccccc31)[C@H](c1ccc(O)cc1)N1[C@H](c3ccccc3)[C@H](c3ccccc3)OC(=O)[C@H]1[C@@H]2C(N)=O | 0.113 | 0.192 | -0.106 | -0.304 | -0.818 | 0.178 | 0.651 | -1.16 (inactive) | -0.722 | -0.226 | -0.0183 | 0.396 (inactive) | -0.153 (inactive) | 0.549 (inactive) | 2.35 | -0.29 (inactive) | -0.126 | -0.678 | -0.474 | -0.16
3 | C[C@]1(C(=O)NCC(F)(F)F)c2ccccc2C(=O)N(Cc2cc(F)cc(C(F)(F)F)c2)[C@H]1c1ccc(CO)cc1 | -0.599 | 0.553 | 0.274 | 0.0438 | -0.94 | 1.74 | 0.623 | -0.763 (inactive) | -0.409 | 2.14 | 1.38 | 0.49 (inactive) | -0.936 (inactive) | -0.563 (inactive) | 2.67 | -0.951 (inactive) | 0.341 | -0.16 | -0.255 | 0.52
4 | Cc1ccc(C(C)CC(O)C2C=CC3C(=O)NC(=O)C3N2Nc2ccccn2)o1 (stereo not given) | -0.0428 | 0.573 | -0.0951 | 0.174 | -0.0116 | 0.753 | 0.845 | 0.327 (inactive) | 0.0821 | -0.249 | 1.09 | 0.633 (inactive) | 0.0293 (inactive) | 0.124 (inactive) | 1.94 | 0.504 (inactive) | -0.0225 | 0.312 | -0.233 | -0.0302
5 | O=C1NC(=O)C2C1C=CC(C(O)c1cccs1)N2Nc1ccccn1 (stereo not given) | 0.151 | -0.133 | 0.0094 | 0.692 | 1.14 | 0.689 | 0.877 | 0.304 (inactive) | 0.282 | -0.188 | 0.394 | 0.378 (inactive) | -0.31 (inactive) | 0.206 (inactive) | 1.12 | -0.248 (inactive) | 0.305 | 0.0671 | 0.242 | 0.119
6 | CC1CC/C=C\[C@H]2OC34C=CCN(c5ccc6ccccc6c5)C(=O)[C@H]3N(CCCCCO)C(=O)[C@@H]4C2C(=O)O1 (stereo not given in full) | -0.46 | -0.0205 | -0.159 | -1.01 | -1.04 | -0.712 | -0.734 | 0.772 (inactive) | -0.818 | -0.306 | -0.712 | 0.231 (inactive) | 0.0271 (inactive) | -0.32 (inactive) | -1.87 | -0.603 (inactive) | 0.182 | -1.21 | -0.7 | -0.233
